In PubChem BioAssay (NCI):
The panel holds about 83,000 compounds, 20% with a hit somewhere; the sample as a whole holds those more often.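 Assay: single dose, 48 h. Readout: percent growth (0 = no net growth; negative = cell death). Active: <10.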 Activity calls are given as the source filed them.

Columns and labels:
Assay in all cases: NCI-60 one-dose screen, 48 h (100 = growth as untreated, 0 = no growth, -100 = all killed)
Details in all cases: 10 µM unless noted
SK-MEL-2 melanoma = test system: SK-MEL-2 melanoma
EKVX NSCLC = test system: EKVX NSCLC
SN12C renal = test system: SN12C renal
UO-31 renal = test system: UO-31 renal
TK-10 renal = test system: TK-10 renal
ACHN renal = test system: ACHN renal
A498 renal = test system: A498 renal
CCRF-CEM leukemia = test system: CCRF-CEM leukemia
MOLT-4 leukemia = test system: MOLT-4 leukemia
SR leukemia = test system: SR leukemia

Measured: growth

COc1cc(C2=NN(C=O)C(c3cccc(Nc4ccnc5cc(C(F)(F)F)ccc45)c3)C2)cc(OC)c1OC (configuration not stated)
inactive: SK-MEL-2 melanoma 70.7% | EKVX NSCLC 61.5% | SN12C renal 62.4% | UO-31 renal 37.6% | TK-10 renal 46.5% | ACHN renal 65.5% | A498 renal 65.4% | CCRF-CEM leukemia 37.5% | MOLT-4 leukemia 21.5%

O=C(CCl)N1CCCc2ccccc21
inactive: SK-MEL-2 melanoma 110% | EKVX NSCLC 96.4% | SN12C renal 93.8% | UO-31 renal 82.8% | TK-10 renal 102% | ACHN renal 101% | A498 renal 94.5% | CCRF-CEM leukemia 96.8% | MOLT-4 leukemia 93.5%

COc1ccc(C2N(c3cc(OC)c(OC)c(OC)c3)C(=O)C2(F)F)cc1F (configuration not stated)
inactive: SK-MEL-2 melanoma 84.6% | EKVX NSCLC 77.7% | SN12C renal 54.9% | UO-31 renal 53.5% | TK-10 renal 106% | ACHN renal 60.8% | A498 renal 97.8% | CCRF-CEM leukemia 13% | MOLT-4 leukemia 18.7% | SR leukemia 18.7%

O=c1[nH]c(-c2cccc(F)c2)cc2cc(F)ccc12
inactive: SK-MEL-2 melanoma 67.4% | EKVX NSCLC 39.3% | SN12C renal 49.3% | UO-31 renal 55.8% | TK-10 renal 58.5% | ACHN renal 47% | A498 renal 21.9% | CCRF-CEM leukemia 13.6% | MOLT-4 leukemia 21.9%

COc1cc([C@H](C)c2ccc3ccccc3c2)cc(OC)c1OC
inactive: SK-MEL-2 melanoma 28.3% | EKVX NSCLC 30.9% | SN12C renal 48.3% | UO-31 renal 42.1% | TK-10 renal 61.4% | ACHN renal 35.1% | A498 renal 12.7% | CCRF-CEM leukemia 16% | MOLT-4 leukemia 13.5% | SR leukemia 23.5%

C#CCOC(=O)[C@]1(C)CCC[C@]2(C)[C@H]3C[C@H]4C(C(C)C)=C[C@]3(CC[C@H]21)[C@@H]1C(=O)CCC(=O)[C@@H]14
inactive: SK-MEL-2 melanoma 88.2% | EKVX NSCLC 76.1% | SN12C renal 86.8% | UO-31 renal 74.7% | TK-10 renal 90.7% | ACHN renal 93.5% | A498 renal 66.5% | CCRF-CEM leukemia 67.1% | MOLT-4 leukemia 73.5% | SR leukemia 64.9%

CCOCCc1c(O)nc(SC)[nH]c1=O
active: SK-MEL-2 melanoma -28.8%
inactive: EKVX NSCLC 121% | SN12C renal 92.6% | UO-31 renal 83.9% | TK-10 renal 122% | ACHN renal 108% | A498 renal 85.7% | CCRF-CEM leukemia 113% | MOLT-4 leukemia 116%

O=C(/C(=C/c1ccc([N+](=O)[O-])cc1)SCc1ccccc1)c1ccc(Cl)cc1
inactive: SK-MEL-2 melanoma 84.5% | EKVX NSCLC 72.6% | UO-31 renal 59.5% | TK-10 renal 103% | ACHN renal 76.5% | A498 renal 76.5% | MOLT-4 leukemia 13.5%
active: SN12C renal -25.4% | CCRF-CEM leukemia 9.82%

COc1ccc(-c2[nH]c3ccc(OC)cc3c2C=C(C#N)C#N)cc1
inactive: SK-MEL-2 melanoma 34.3% | EKVX NSCLC 36.5% | SN12C renal 63.1% | UO-31 renal 50.1% | TK-10 renal 70.4% | ACHN renal 63.9% | A498 renal 52.6% | CCRF-CEM leukemia 11.1% | MOLT-4 leukemia 27.3%

C=C(C)[C@@H]1CC[C@]2(C(=O)OCCOCCOCC[P+](c3ccccc3)(c3ccccc3)c3ccccc3)CC[C@]3(C)[C@H](CC[C@@H]4[C@@]5(C)CC[C@H](C)C(C)(C)[C@@H]5CC[C@]43C)[C@@H]12
active: SK-MEL-2 melanoma -71.3% | EKVX NSCLC -67.2% | SN12C renal -75.9% | UO-31 renal -89.8% | TK-10 renal -88.6% | ACHN renal -92.6% | A498 renal -93.7% | CCRF-CEM leukemia -63% | MOLT-4 leukemia -75.4%

COc1ccc2nc(-c3ccc(Cl)cc3)cc(-c3nnc(SCC(=O)Nc4ccc(/C(C)=N\O)cc4)o3)c2c1
active: SN12C renal -7.09%
inactive: SK-MEL-2 melanoma 63.8% | EKVX NSCLC 35.4% | UO-31 renal 77.8% | TK-10 renal 79.4% | ACHN renal 65.6% | A498 renal 64% | CCRF-CEM leukemia 31.1% | MOLT-4 leukemia 12.4%

CCCCCOC(=O)c1ccccc1O
inactive: SK-MEL-2 melanoma 111% | EKVX NSCLC 94.2% | SN12C renal 105% | UO-31 renal 91.2% | TK-10 renal 99.5% | ACHN renal 107% | A498 renal 102% | CCRF-CEM leukemia 99.5% | MOLT-4 leukemia 97%

NC(N)=NC(N)=Nc1cc2ccccc2c2ccccc12
active: SK-MEL-2 melanoma 5.61% | MOLT-4 leukemia 9.61%
inactive: EKVX NSCLC 58% | SN12C renal 35.4% | UO-31 renal 32.6% | TK-10 renal 20.8% | ACHN renal 22.9% | A498 renal 26% | CCRF-CEM leukemia 38.6%

C=C1C(=O)O[C@H]2[C@H]1CC/C(COC(=O)n1ccnc1)=C\CC[C@@]1(C)O[C@@H]21
inactive: SK-MEL-2 melanoma 89.4% | EKVX NSCLC 80.9% | SN12C renal 96.2% | UO-31 renal 73.3% | TK-10 renal 94.7% | ACHN renal 82.8% | A498 renal 125% | CCRF-CEM leukemia 74.3% | MOLT-4 leukemia 83.4% | SR leukemia 77.5%

COc1ccc2[nH]c(=O)c(/C=C/C(=O)/C=C/c3ccc(O)c(OC)c3)cc2c1
inactive: SK-MEL-2 melanoma 78.3% | EKVX NSCLC 59.4% | TK-10 renal 61.1% | ACHN renal 49.9% | A498 renal 89.7% | MOLT-4 leukemia 21%
active: SN12C renal 4.69% | UO-31 renal -70.8% | CCRF-CEM leukemia 3.63%

Cc1nc2sc(C(=O)Nc3ccccc3)c(N)c2cc1C(C)O (configuration not stated)
inactive: SK-MEL-2 melanoma 39.3% | EKVX NSCLC 76.1% | SN12C renal 43.2% | UO-31 renal 61.6% | TK-10 renal 65.9% | ACHN renal 54.2% | A498 renal 36.3% | CCRF-CEM leukemia 16.6% | MOLT-4 leukemia 25.7%

C#CCN(CCCOc1ccc(Cl)cc1Cl)CCCSC(=O)CCCCCN1/C(=C\C=C2/CCCC(/C=C/C3=[N+](CCCCCC(=O)[O-])c4ccccc4C3(C)C)=C2Cl)C(C)(C)c2ccccc21
inactive: EKVX NSCLC 61.6% | UO-31 renal 94.9% | TK-10 renal 50.3% | ACHN renal 102% | A498 renal 13%
active: SK-MEL-2 melanoma -29% | SN12C renal 5.06% | CCRF-CEM leukemia -1.58% | MOLT-4 leukemia -18.7%

CC1=C(CCCOC(=O)NCCCl)C2=C(C)C3(CC3)[C@@](C)(O)C(=O)C2=C1
active: UO-31 renal -42.1% | TK-10 renal 9.96% | ACHN renal 5.75% | A498 renal -9.87%
inactive: SK-MEL-2 melanoma 14.5% | EKVX NSCLC 54.3% | SN12C renal 45.7% | CCRF-CEM leukemia 79.9% | MOLT-4 leukemia 70.4%

Cc1cccc2nc3c(n12)C(=O)C(=O)c1ccccc1-3
inactive: SK-MEL-2 melanoma 81.2% | EKVX NSCLC 64.1% | SN12C renal 37.1% | UO-31 renal 55.8% | TK-10 renal 125% | ACHN renal 69.4% | A498 renal 81.3% | CCRF-CEM leukemia 91.9% | MOLT-4 leukemia 81.1% | SR leukemia 88.2%

Cc1cc(Nc2nc(SCc3ccc(C(=O)Nc4ccc(F)cc4N)cc3)nn3cccc23)n[nH]1
inactive: SK-MEL-2 melanoma 18.2% | EKVX NSCLC 31% | SN12C renal 29% | UO-31 renal 31% | TK-10 renal 48.8% | ACHN renal 21.1% | SR leukemia 13.3%
active: A498 renal 5.84% | CCRF-CEM leukemia 9.8% | MOLT-4 leukemia 6.29%

COc1cc(C2=NN(c3ccccc3)C(c3cccc(Nc4ccnc5cc(C(F)(F)F)ccc45)c3)C2)cc(OC)c1OC (configuration not stated)
inactive: SK-MEL-2 melanoma 86.6% | EKVX NSCLC 85.2% | SN12C renal 97.1% | UO-31 renal 61.4% | TK-10 renal 78.2% | ACHN renal 95.2% | A498 renal 89.9% | CCRF-CEM leukemia 84.1%

OCCNc1nc(NCCO)nc(Nc2ccc(C3=NN(c4cc(Cl)cc(Cl)c4)C(c4ccc(C(F)(F)F)cc4)C3)cc2)n1 (configuration not stated)
active: CCRF-CEM leukemia -6.5% | MOLT-4 leukemia 7.9%
inactive: SK-MEL-2 melanoma 45.9% | EKVX NSCLC 49.4% | SN12C renal 59.6% | UO-31 renal 42.2% | TK-10 renal 33.1% | ACHN renal 29.6% | A498 renal 67.7%

C#Cc1ccccc1NC(=O)c1sc2nc3c(cc2c1N)CCCCC3
inactive: SK-MEL-2 melanoma 101% | EKVX NSCLC 84.8% | SN12C renal 98.2% | UO-31 renal 85.4% | TK-10 renal 117% | ACHN renal 101% | A498 renal 94.1% | CCRF-CEM leukemia 93.8% | MOLT-4 leukemia 94.5% | SR leukemia 81.2%

Nn1c(SCC(=O)Nc2ccc(Cl)cc2)nnc1-c1cc(F)c(Cl)cc1Cl
inactive: SK-MEL-2 melanoma 83.4% | EKVX NSCLC 90.9% | SN12C renal 97.8% | UO-31 renal 69.9% | TK-10 renal 97.6% | ACHN renal 87.2% | A498 renal 65.2% | CCRF-CEM leukemia 92.8% | MOLT-4 leukemia 80.4%

COC(=O)/C=C/c1cc(OC(C)=O)c2c(c1)C(C(=O)OC)C(c1ccc(OC(C)=O)c(OC(C)=O)c1)O2 (configuration not stated)
active: A498 renal 3.78% | CCRF-CEM leukemia 9.72% | SR leukemia 8.61%
inactive: SK-MEL-2 melanoma 25% | EKVX NSCLC 44.4% | SN12C renal 23.6% | UO-31 renal 35.2% | TK-10 renal 44.7% | ACHN renal 34.4% | MOLT-4 leukemia 15.3%

CCOCc1nc2ccccc2c(=O)[nH]1
inactive: SK-MEL-2 melanoma 113% | EKVX NSCLC 95.8% | SN12C renal 98% | UO-31 renal 92.9% | TK-10 renal 102% | ACHN renal 105% | A498 renal 105% | CCRF-CEM leukemia 97.1% | MOLT-4 leukemia 105%

COc1cc2nc3c(=O)n(-c4ccc(C#N)cc4)cnn3c(=O)c2cc1OC
inactive: SK-MEL-2 melanoma 94.4% | EKVX NSCLC 93.9% | SN12C renal 99% | UO-31 renal 83.6% | TK-10 renal 104% | ACHN renal 100% | A498 renal 113% | CCRF-CEM leukemia 143% | MOLT-4 leukemia 91.3%

Cc1[nH]c2ncnc(Oc3ccc(NC(=O)Nc4ccc(Cl)c(C(F)(F)F)c4)cc3)c2c1C
inactive: SK-MEL-2 melanoma 61.2% | EKVX NSCLC 43% | SN12C renal 69% | UO-31 renal 70.1% | TK-10 renal 81.1% | ACHN renal 39.9% | A498 renal 76% | CCRF-CEM leukemia 24.1%

COc1cccc(NC(=O)Nc2ccc(Nc3ncnc4[nH]c(C)c(C)c34)cc2)c1
inactive: SK-MEL-2 melanoma 104% | EKVX NSCLC 96.5% | SN12C renal 95% | UO-31 renal 85.2% | TK-10 renal 112% | ACHN renal 102% | A498 renal 107% | CCRF-CEM leukemia 86.1% | MOLT-4 leukemia 78.8%
